What all share (assay): growth (OD600 after 10 h); higher = more growth (less inhibition)
Experiment [1] relates to E. coli TESEC Alr+ wild-type control. The settings on record: compound 0.1 mM; raw OD600 reference: median of DMSO wells 0.241, cell-free background 0.041. Here is the method:
(§1)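 TESEC Mtb Alr E. coli, or the Alr+ wild-type control, in 384-well plates with Prestwick library compounds at 0.1 mM and 1% DMSO, across arabinose induction levels of 1E3 to 1E7 nM. Growth is read as OD600 after 10 h at 37 °C in triplicate biological replicates.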

Experiment [2] concerns E. coli TESEC Mtb Alr. The settings on record: compound 0.1 mM. The procedure:
as §1

The next experiment deals with E. coli TESEC Mtb Asd. To be noted: compound 0.1 mM. The procedure: (§2)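 TESEC E. coli strains in which the native enzyme is deleted and replaced by arabinose-inducible Mtb Asd, DapB, CysH or TrpD, each grown in its selective medium. Strains were screened against the Prestwick library at 0.1 mM and 1% DMSO in 384-well format at low and high arabinose induction. Growth is read as OD600 after 10 h in triplicate.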

A further experiment deals with E. coli TESEC Mtb DapB. To be noted: compound 0.1 mM. Here is the method: as §2
The subject of experiment [3] is E. coli TESEC Alr+ wild-type control. To be noted: compound 0.1 mM; raw OD600 reference: median of DMSO wells 0.49, cell-free background 0.052. Here is the method:
(§3)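 TESEC Mtb Alr E. coli (ΔaraC ΔtolC ΔentC Δalr ΔdadX, arabinose-inducible Mtb Alr) or the Alr+ wild-type control strain, grown in defined M9-fructose medium without D-alanine in 96-well plates with Prestwick library compounds at 0.1 mM and 1% DMSO. Low Alr induction is 0.1 µM arabinose and high induction is 10 mM arabinose.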

The subject of experiment [4] is E. coli TESEC Mtb Alr. The settings on record: compound 0.1 mM. Here is the method: as §3
The source holds these as a separate data set.

[5] abbreviates: arabinose 1000 nM, raw OD600 reference: median of DMSO wells 0.294, cell-free background 0.041.
Where [6] appears, read: arabinose 10000 nM, raw OD600 reference: median of DMSO wells 0.264, cell-free background 0.041.
Where [7] appears, read: arabinose 100000 nM, raw OD600 reference: median of DMSO wells 0.201, cell-free background 0.041.
[8] abbreviates: arabinose 1000000 nM, raw OD600 reference: median of DMSO wells 0.193, cell-free background 0.041.
The mark [9] stands for this setting: arabinose 10000000 nM, raw OD600 reference: median of DMSO wells 0.146, cell-free background 0.041.
Setting [10] is: arabinose induction (level): High, raw OD600 reference: median of DMSO wells 0.331, cell-free background 0.041.
The mark [11] stands for this setting: arabinose induction (level): Low, raw OD600 reference: median of DMSO wells 0.417, cell-free background 0.041.
[12] abbreviates: arabinose induction (level): High, raw OD600 reference: median of DMSO wells […], cell-free background 0.041.
[13] abbreviates: arabinose induction (level): Low, raw OD600 reference: median of DMSO wells 0.227, cell-free background 0.041.
Where [14] appears, read: arabinose 100 nM, raw OD600 reference: median of DMSO wells 0.413, cell-free background 0.052.
Setting [15] is: arabinose 10000000 nM, raw OD600 reference: median of DMSO wells […], cell-free background 0.052.

Counter-ions that a name gives are not always drawn. ± gives the standard deviation of the averaged measurements.

With `CC(C)(C)c1ccc(C(O)CCCN2CCC(C(O)(c3ccccc3)c3ccccc3)CC2)cc1` (centres undefined) [Terfenadine], the growth stood at 0.205 ± 0.0036 in experiment [1]; 0.207 ± 0.14 with E. coli TESEC Mtb Alr [2] (setting [5]); 0.296 ± 0.0092 in the experiment on E. coli TESEC Mtb Alr [2] (setting [6]); 0.181 ± 0.0044 in the experiment on E. coli TESEC Mtb Alr [2] (setting [7]); 0.136 ± 0.072 in the experiment on E. coli TESEC Mtb Alr [2] (setting [8]); 0.158 ± 0.0023 with E. coli TESEC Mtb Alr [2] (setting [9]). In addition, the growth with E. coli TESEC Mtb Asd (setting [10]) came to 0.265 ± 0.054; in the experiment on E. coli TESEC Mtb Asd (setting [11]) it was 0.421 ± 0.013; in the experiment with E. coli TESEC Mtb DapB (setting [12]), 0.199 ± 0.013; in the experiment on E. coli TESEC Mtb DapB (setting [13]), 0.239 ± 0.014; in experiment [3], 0.0576 ± 0.0093; in the experiment with E. coli TESEC Mtb Alr [4] (setting [14]), 0.0737 ± 0.031. In the experiment on E. coli TESEC Mtb Alr [4] (setting [15]), this compound registered a growth of 0.0518 ± 0.00085.
Consider `COC(=O)Nc1nc2cc(Sc3ccccc3)ccc2[nH]1` [Fenbendazole], for which the growth in experiment [1] was determined as 0.233 ± 0.0041; with E. coli TESEC Mtb Alr [2] (setting [5]), 0.273 ± 0.022; with E. coli TESEC Mtb Alr [2] (setting [6]) it was 0.273 ± 0.012; in the experiment on E. coli TESEC Mtb Alr [2] (setting [7]), 0.189 ± 0.012; in the experiment with E. coli TESEC Mtb Alr [2] (setting [8]), 0.195 ± 0.057; in the experiment with E. coli TESEC Mtb Alr [2] (setting [9]), 0.144 ± 0.0032. For the same compound, the growth with E. coli TESEC Mtb Asd (setting [10]) stood at 0.382 ± 0.11; with E. coli TESEC Mtb Asd (setting [11]), 0.434 ± 0.018; in the experiment on E. coli TESEC Mtb DapB (setting [12]) it was 0.2 ± 0.013; with E. coli TESEC Mtb DapB (setting [13]), 0.252 ± 0.041; in the experiment with E. coli TESEC Mtb Alr [4] (setting [14]) it was 0.421 ± 0.0066; in the experiment with E. coli TESEC Mtb Alr [4] (setting [15]) it was 0.352 ± 0.025.
Take `CC(C(=O)O)c1ccc(N2Cc3ccccc3C2=O)cc1` (centres undefined) [Indoprofen]: the growth is 0.219 ± 0.011 in experiment [1]; 0.264 ± 0.018 in the experiment on E. coli TESEC Mtb Alr [2] (setting [5]); 0.249 ± 0.0066 with E. coli TESEC Mtb Alr [2] (setting [6]); 0.178 ± 0.0022 with E. coli TESEC Mtb Alr [2] (setting [7]); 0.189 ± 0.0034 with E. coli TESEC Mtb Alr [2] (setting [8]); 0.128 ± 0.0066 with E. coli TESEC Mtb Alr [2] (setting [9]). For the same compound, the growth with E. coli TESEC Mtb Asd (setting [10]) was 0.345 ± 0.075; in the experiment with E. coli TESEC Mtb Asd (setting [11]), 0.353 ± 0.053; in the experiment on E. coli TESEC Mtb DapB (setting [12]), 0.206 ± 0.016; in the experiment with E. coli TESEC Mtb DapB (setting [13]), 0.186 ± 0.0097; in experiment [3] it was 0.486 ± 0.053; in the experiment with E. coli TESEC Mtb Alr [4] (setting [14]) it was 0.424 ± 0.013. This compound also registered a growth in the experiment with E. coli TESEC Mtb Alr [4] (setting [15]) of 0.361 ± 0.007.
In the case of `CN(C)CCOC(c1ccc(Cl)cc1)c1ccccn1` (centres undefined) [Carbinoxamine maleate salt], the growth in experiment [1] worked out at 0.2081 ± 0.00038; with E. coli TESEC Mtb Alr [2] (setting [5]), 0.297 ± 0.017; in the experiment with E. coli TESEC Mtb Alr [2] (setting [6]), 0.265 ± 0.006; in the experiment on E. coli TESEC Mtb Alr [2] (setting [7]) it was 0.196 ± 0.034; with E. coli TESEC Mtb Alr [2] (setting [8]), 0.187 ± 0.018; in the experiment on E. coli TESEC Mtb Alr [2] (setting [9]), 0.13 ± 0.011. Further, the growth in the experiment on E. coli TESEC Mtb Asd (setting [10]) came to 0.259 ± 0.023; in the experiment with E. coli TESEC Mtb Asd (setting [11]) it was 0.44 ± 0.01; in the experiment with E. coli TESEC Mtb DapB (setting [12]), 0.193 ± 0.01; with E. coli TESEC Mtb DapB (setting [13]), 0.23 ± 0.016; in the experiment with E. coli TESEC Mtb Alr [4] (setting [14]), 0.393 ± 0.015; with E. coli TESEC Mtb Alr [4] (setting [15]), 0.332 ± 0.021.
For the compound `CC1(C)O[C@@H]2C[C@H]3[C@@H]4C[C@H](F)C5=CC(=O)CC[C@]5(C)[C@H]4[C@@H](O)C[C@]3(C)[C@]2(C(=O)CO)O1` [Flurandrenolide], the growth in experiment [1] turned out to be 0.223 ± 0.0092; with E. coli TESEC Mtb Alr [2] (setting [5]), 0.289 ± 0.015; in the experiment with E. coli TESEC Mtb Alr [2] (setting [6]) it was 0.2518 ± 0.0025; with E. coli TESEC Mtb Alr [2] (setting [7]) it was 0.174 ± 0.022; with E. coli TESEC Mtb Alr [2] (setting [8]) it was 0.161 ± 0.01; in the experiment on E. coli TESEC Mtb Alr [2] (setting [9]), 0.131 ± 0.0031. Also, the growth with E. coli TESEC Mtb Asd (setting [10]) is 0.282 ± 0.038; in the experiment with E. coli TESEC Mtb Asd (setting [11]), 0.448 ± 0.035; with E. coli TESEC Mtb DapB (setting [12]), 0.216 ± 0.0087; in the experiment with E. coli TESEC Mtb DapB (setting [13]), 0.239 ± 0.0036; in experiment [3] it was 0.417 ± 0.041; in the experiment with E. coli TESEC Mtb Alr [4] (setting [14]), 0.406 ± 0.01. In the experiment on E. coli TESEC Mtb Alr [4] (setting [15]), this compound gave a growth of 0.338 ± 0.011.
As to `COc1ccc(-c2cc(=S)ss2)cc1` [Anethole-trithione], the growth amounted to 0.182 ± 0.013 in experiment [1]; 0.232 ± 0.008 in the experiment on E. coli TESEC Mtb Alr [2] (setting [5]); 0.218 ± 0.019 with E. coli TESEC Mtb Alr [2] (setting [6]); 0.18 ± 0.0053 in the experiment on E. coli TESEC Mtb Alr [2] (setting [7]); 0.12 ± 0.026 with E. coli TESEC Mtb Alr [2] (setting [8]); 0.168 ± 0.0049 in the experiment with E. coli TESEC Mtb Alr [2] (setting [9]). The growth turned out to be 0.211 ± 0.018 in the experiment with E. coli TESEC Mtb Asd (setting [10]); 0.263 ± 0.022 in the experiment on E. coli TESEC Mtb Asd (setting [11]); 0.193 ± 0.0052 in the experiment with E. coli TESEC Mtb DapB (setting [12]); 0.218 ± 0.011 in the experiment on E. coli TESEC Mtb DapB (setting [13]); 0.616 ± 0.027 in experiment [3]; 0.4304 ± 0.0029 in the experiment on E. coli TESEC Mtb Alr [4] (setting [14]). For the same compound, the growth in the experiment with E. coli TESEC Mtb Alr [4] (setting [15]) was 0.369 ± 0.019.
Turning to `CC(C)NCC(O)c1ccc(O)c(O)c1` (single isomer, unassigned; (-)) [(-)-Isoproterenol hydrochloride], the growth in experiment [1] came out at 0.236 ± 0.0036; in the experiment on E. coli TESEC Mtb Alr [2] (setting [5]), 0.289 ± 0.0076; in the experiment with E. coli TESEC Mtb Alr [2] (setting [6]), 0.278 ± 0.015; in the experiment on E. coli TESEC Mtb Alr [2] (setting [7]), 0.184 ± 0.02; with E. coli TESEC Mtb Alr [2] (setting [8]) it was 0.199 ± 0.004; in the experiment with E. coli TESEC Mtb Alr [2] (setting [9]), 0.143 ± 0.0042. Further, the growth with E. coli TESEC Mtb Asd (setting [10]) is 0.281 ± 0.052; with E. coli TESEC Mtb Asd (setting [11]), 0.392 ± 0.03; in the experiment with E. coli TESEC Mtb DapB (setting [12]) it was 0.191 ± 0.014; in the experiment on E. coli TESEC Mtb DapB (setting [13]) it was 0.23 ± 0.035; in experiment [3], 0.539 ± 0.066; in the experiment with E. coli TESEC Mtb Alr [4] (setting [14]) it was 0.4345 ± 0.003. The compound also showed a growth in the experiment with E. coli TESEC Mtb Alr [4] (setting [15]) of 0.32 ± 0.02.

Source of the values: the supplement of paper PMC9262897, “Low-cost anti-mycobacterial drug discovery using engineered E. coli” (Nature Communications, 2022).
